Among the data in PubChem BioAssay AID2315 (National Center for Advancing Translational Sciences (NCATS), 2010) are inhibition values, retold here.

About 27,000 (9.3%) of roughly 290,000 compounds were called active. No stated cut-off is given here; in the data, active means inhibition mostly above about 28% (no sharp cut-off); inactive means mostly below about 43%. What follows is part of a selection rich in actives, with near analogues and random picks from the rest. Where a SMILES comes first, the peptide text is derived from it. [ ]: non-standard residue; d: D form. The star is where a group is joined. PhAc = O=C(Cc1ccccc1)*

The experiment can be described thus: A qHTS for Small Molecule Inhibitors of Shiga Toxin. Further: 0% is about no effect. The note with it: Vero cells, Shiga toxin protein synthesis inhibition reporter; at 38.7 µM, active compounds read high. (In general: Quantitative high-throughput screening tests each substance at several concentrations.)
Take `COc1ccc(-c2cc(C(=O)NCCCn3ccnc3)no2)cc1`: the inhibition was 46.8% (inactive).
Next, `COc1ccc(CCNC(=O)CN(C)S(=O)(=O)c2ccc3nc(C)sc3c2)cc1OC`: 16.5% (inactive); `COC(=O)c1ccc(NC(=O)CSc2nncc3ccc(OC)c(OC)c23)cc1`: -11.5% (inactive).
Next, `Cc1cc(NC(=O)Nc2ccccc2[N+](=O)[O-])no1`: 28.7% (inactive); `O=C(NCCCc1ccccc1)c1cc(COc2c(F)cccc2F)on1`: 78.1% (active); `O=C1OC(/C=C/c2ccccc2)=NC/1=C/c1ccco1`: -7.2% (inactive).
The figure for `COc1ccc(N(CC(=O)NCCSCc2cccc(Cl)c2)S(C)(=O)=O)cc1` is -2.69% (inactive); for `CCC(NC(=O)C1CCCC1)c1ccc(C)cc1` (configuration not stated) it is -3.88% (inactive).
Turning to `COc1ccc(-c2csc(NC(=O)c3ccc(N4C(=O)CCC4=O)cc3)n2)cc1OC`, the inhibition was -16.4% (inactive).
The figure for `COC(=O)CSc1nc2ccccc2c(=O)n1Cc1ccccc1` is -8.77% (inactive); for `O=C(O)CCCCCCCCc1cn(CN2C(=O)c3ccccc3C2=O)nn1` it is -8.38% (inactive).
The figure for `O=C(NCCCN1CCCCC1)C1CC(=O)N(CCc2ccccc2)C1` (configuration not stated) is -8.56% (inactive).
The figure for `COc1ccc(-c2csc3ncnc(N4CCN(S(=O)(=O)c5ccccc5C#N)CC4)c23)cc1` is -3.69% (inactive).
On to `O=C(Nc1sc2c(c1C(=O)O)CCC2)c1ccccc1F`, for which the inhibition was 15% (inactive).
The figure for `CCOC(=O)c1cnc(SCc2nc(N)nc(Nc3ccc(OC)cc3)n2)nc1N` is 19.9% (inactive); for `COC(=O)c1ccc(NC(=O)c2cc(Cl)ccc2OC)cc1` it is 1.91% (inactive); for `CCCCC(CC)C(=O)Nc1ccc(Cl)cn1` (configuration not stated) it is 6.98% (inactive).
The figure for `O=C(CCC(=O)n1ncc2ccccc21)NCc1ccccc1Cl` is -2.08% (inactive); for `O=C(N/N=C/c1ccco1)c1csc2c1CCCC2` it is 122% (active).
Next, `CC(=O)Nc1cccc(NC(=O)c2ccc3c(c2)CCN3S(C)(=O)=O)c1`: 6.84% (inactive).
Regarding `COc1cc(/C=N/NC(=O)c2cccnc2)ccc1OC(=O)c1cccc(Br)c1`, the inhibition was -22.1% (inactive).
The figure for `Cc1nn(-c2ccccc2)c2c1c(C)c(CCC(=O)NCC1CCCO1)c(=O)n2C` (configuration not stated) is -2.28% (inactive).
In the case of `COc1ccc(-c2nn(-c3ccccc3)cc2/C=C\C(=O)Nc2ccc(C(=O)O)cc2)cc1`, the inhibition was -20.1% (inactive).
Next, `Cc1cc(SCc2c(F)cccc2Cl)nc(=O)[nH]1`: 5.47% (inactive); `O=C(c1ccc2ccccc2n1)N1CCN(c2ccccc2Cl)CC1`: 62.1% (active).
The figure for `CC(C)C[C@@H](NC(=O)[C@H]1CCCN1C(=O)Cc1ccccc1)C(N)=O` (PhAc-[dP]-[dL]-NH2) is 6.07% (inactive).
Next, `c1cncc(-c2nnc3n2C2(CCCCC2)Cc2ccccc2-3)c1`: -14.6% (inactive); `Cc1cccc(OCC(=O)Nc2ccc(NC(=O)c3ccco3)c(C)c2)c1`: -4.8% (inactive).
Take `CN(Cc1ccccn1)Cc1nc(-c2ccc(Cl)cc2)no1`: the inhibition is 31.7% (inactive).
Next, `c1c2c(cc3sc(N4CCCCC4)nc13)OCCO2`: 14.5% (inactive).
For `C=CCOc1cccc(C2NC(=O)c3ccccc3O2)c1` (configuration not stated), the inhibition is 5.66% (inactive).
Next, `COCCOC(=O)C1=C(C)NC(=O)NC1c1cc2c(cc1Br)OCO2` (configuration not stated): 13.8% (inactive).
The figure for `CC(=O)Nc1ccc(NC(=O)c2ccc3c(c2)C(=O)N(c2ccccc2C)C3=O)cc1` is -4.3% (inactive).
Turning to `CC1CN(C(=S)SCC(=O)c2ccccc2)CC(C)O1` (configuration not stated), the inhibition was 94.2% (active).
Regarding `COc1cc(C(=O)NN(CCC#N)C2=NS(=O)(=O)c3ccccc32)cc(OC)c1OC`, the inhibition is -7% (inactive).
`CCN(CC)c1ccc(C(=O)N/N=C(\C)c2cccc(OC)c2)cc1`: the inhibition was 22.3% (inactive).
The figure for `COc1cc(/C(=C/c2ccccc2)c2ccccc2)c2c(c1)oc1ccccc12` is -7.7% (inactive); for `O=C(Nc1ccccc1N1CCCC1)c1ccc2ccccc2c1` it is 58.1% (inactive).
Next, `O=C(NC(Cc1ccccc1)C(=O)O)/C(=C\c1ccccc1)NC(=O)c1ccco1` (configuration not stated): -11.9% (inactive).
The figure for `COc1cc(OC)cc(C(=O)N[C@H](C(=O)Nc2nc3ccccc3[nH]2)C(C)C)c1` is -3.89% (inactive).
In the case of `CCCCn1c(-c2cccc(C)c2)nc2cc3[nH]c(=O)c(C(C)C)nc3cc21`, the inhibition was 9.49% (inactive).
The figure for `COCCC(=O)N1CCC(Oc2ccc(C(=O)NCc3ccon3)cc2)CC1` is -10.3% (inactive); for `CC(C)(C)c1ccc(C(=O)CSc2ncn[nH]2)cc1` it is 63.4% (active); for `COc1ccc(C(=O)NCCc2ccc(S(N)(=O)=O)cc2)cc1OC` it is 21% (inactive).
The figure for `Cc1ccc(C(=O)NNC2=Nc3cc([N+](=O)[O-])ccc3OC2)cc1` is 40.3% (inactive).
For `COc1ccc(NC2CCCN(C(=O)c3ccncc3)C2)cc1` (configuration not stated), the inhibition was -17.1% (inactive).
Next, `S=c1[nH]nc(CSCc2ccc(Cl)cc2Cl)n1-c1ccccc1`: -6.51% (inactive); `COCCCNC(=O)[C@H]1N2C(=O)c3ccccc3C2SC1(C)C` (some centres not stated): -3.4% (inactive); `COc1ccc(C(=O)NC2CC(C)(C)Cc3c2cnn3-c2ccccc2C)o1` (configuration not stated): -10.5% (inactive).
Next, `O=C(Nc1cccc2ccccc12)N1CCC2(CC1)OCCO2`: 54.5% (active).
The figure for `COc1ccccc1C(=O)NC(=S)Nc1ccccc1N1CCCCC1` is 39.8% (active).
Regarding `CSc1ccccc1OCc1cc(C(=O)N2C[C@H]3CC[C@H]2C3)no1`, the inhibition was 108% (active).
Next, `CCOc1ccccc1Nc1ccc2nonc2c1[N+](=O)[O-]`: -7.22% (inactive); `CCCOc1ccc(C2=CSC3=NCCN23)cc1Cl`: -7.6% (inactive).
Next, `CCOc1ccccc1NC(=O)COc1ccc(S(=O)(=O)N2CCCC2)cc1`: 14.6% (inactive); `S=C(NNC(=S)NC1CC2C=CC1C2)NC1CC2C=CC1C2` (configuration not stated): 18.6% (inactive); `O=C(/C=C/c1cccc(C(F)(F)F)c1)N1CCN(c2ccccn2)CC1`: -28.6% (inactive).
For the compound `CCc1ccc(/C=C2\SC(N3CCOCC3)=NC2=O)cc1`, the inhibition was 42.9% (inactive).
As for `CCOc1ccccc1NC(=O)C1CCCN(S(=O)(=O)c2ccccc2)C1` (configuration not stated), the inhibition was -4.05% (inactive).
Next, `Cc1cccc(C)c1NC(=O)C(Cl)C(=O)c1ccccc1` (configuration not stated): -15.6% (inactive); `CCn1c(SCc2cccc(C(=O)O)c2)nnc1-c1ccc(Cl)cc1`: 7.08% (inactive); `Cc1ccc(NS(=O)(=O)c2ccc3c(c2)n(C)c(=O)c(=O)n3C)c(C)c1`: -7.48% (inactive).
Next, `COCC1CCN(C(=O)c2ccc3oc(Cc4ccccc4)nc3c2)C1` (configuration not stated): 42.2% (active).
For `COc1cc(C2CC(=O)c3cnc(NC(C)=O)nc3C2)cc(OC)c1OC` (configuration not stated), the inhibition was 21.5% (inactive).
Next, `O=C(CC1CCCCC1)NCc1ccc(F)cc1`: 61.1% (active).
The figure for `NC(=O)c1oc2ccccc2c1NC(=O)CS(=O)(=O)c1ccccc1` is 12.2% (inactive); for `CCN(CC)/[N+]([O-])=N/Oc1cc(O/[N+]([O-])=N/N2CCCC2CO)c([N+](=O)[O-])cc1[N+](=O)[O-]` (configuration not stated) it is -5.78% (inactive); for `C=C(C)CSc1nc(N)c2c3c(sc2n1)CCC3` it is 77.1% (active).
In the case of `CCOC(=O)C(CC)/C(C)=N\NC(=O)c1cccc(C)c1` (configuration not stated), the inhibition is 66.3% (active).
Next, `O=c1c2cc(-c3ccccc3)sc2nc2n1N=C(c1cccs1)CS2`: 100% (active); `Cc1cc(NC(=O)c2cnn3cccnc23)n(-c2ccccc2)n1`: -5.01% (inactive).
Regarding `CC(=O)Oc1ccc(-c2cccc(C(=O)N3CCCCC3)c2)cc1`, the inhibition was 37.3% (inactive).
Next, `CC1CN(C(=O)CCC(=O)NC2CCN(Cc3ccccc3)CC2)c2ccccc2O1` (configuration not stated): 10.3% (inactive); `COc1ccc(N2CCN(S(=O)(=O)c3ccc4c(c3)NC(=O)C(C)C(=O)N4)CC2)cc1` (configuration not stated): -6.85% (inactive); `Cc1cccc(S(=O)(=O)N2CN(CC3CCCO3)c3nc4ccccc4nc32)c1` (configuration not stated): -6.17% (inactive).
The figure for `Cc1cc(OC(=O)c2ccccc2Cl)ccc1N1C(=O)CCC1=O` is 60.4% (active).
The figure for `Cc1cc(Br)ccc1NC(=O)c1sc2ncn(CC(=O)N3CCN(c4ccccn4)CC3)c(=O)c2c1C` is -6.73% (inactive).
Consider `COc1cccc(CNCc2ccc3c(c2)OCO3)c1`, for which the inhibition was -0.994% (inactive).
The figure for `OC(COc1ccc2ccccc2c1)CN1CCOCC1` (configuration not stated) is 26.8% (active).
For `CCC1C(=O)c2ccccc2N(C)C1=O` (configuration not stated), the inhibition was -0.747% (inactive).
Turning to `COc1ccccc1C(=O)Nc1ccnn1C1CCN(Cc2cnn(C)c2)CC1`, the inhibition was 14.1% (inactive).
Turning to `COc1cc(OC)c(C(=O)NC2CCCCCC2)cc1OC`, the inhibition was -10.7% (inactive).
Next, `COc1ccc(C(=O)NC(=S)Nc2ccccc2N2CCN(S(C)(=O)=O)CC2)cc1OC`: -2.05% (inactive).
The figure for `CCc1cccc(C)c1NS(=O)(=O)c1cc(Br)cnc1N` is -8.52% (inactive); for `CC/C(C)=N/Nc1nc2sc3c(c2c(=O)[nH]1)CC(C)(C)OC3` it is 42.5% (active); for `Cc1nc(SCC(=O)Nc2cc(C)on2)c2c(C)c(C)sc2n1` it is 12.3% (inactive).
The figure for `CCOC(=O)c1c(C)nc(-c2ccccc2)nc1NC(=O)C(C)C` is 38.3% (active); for `Cc1cc(C)c(SCCc2ccncc2)c(C)c1` it is -4.14% (inactive).
For `O=C(CC1NCCNC1=O)Nc1ccc(Oc2ccccc2)cc1` (configuration not stated), the inhibition was 61.1% (active).
On to `Cc1ccc(NC(=S)NC2CCCC2)cc1`, for which the inhibition is 85% (active).
The figure for `COc1ccc(N=Nc2c(-c3ccc(OC)cc3)[nH]oc2=O)cc1` is -1.4% (inactive); for `OCCNc1nc(Nc2ccc(Cl)c(Cl)c2)nc2ccccc12` it is 29.5% (inactive).
Turning to `COc1ccc2cc(C(=O)NCC3CCCO3)[nH]c2c1` (configuration not stated), the inhibition is 81.7% (active).
Regarding `Cc1ccc(C(=O)COC(=O)CCN2C(=O)C3C4CCC(C4)C3C2=O)cc1C` (configuration not stated), the inhibition was 34.8% (inactive).
The figure for `Cc1[nH]c2ccccc2c1/C=N/NC(=O)CNC(=O)c1ccc2c(c1)OCO2` is -14.9% (inactive); for `O=C(OCc1ccc(-c2ccccc2)cc1)c1cccc(O)c1` it is 80.8% (active).
As for `Cc1ccc(S(=O)(=O)c2nnn3c2nc(N2CCN(c4ccccn4)CC2)c2ccccc23)cc1`, the inhibition is -12% (inactive).

By inhibition is commonly meant the relative decrease from the control value, in per cent.
